These results are taken from PubChem BioAssay AID463173 (ICCB-Longwood Screening Facility, Harvard Medical School, 2010).

The whole screen tested about 52,000 compounds, of which about 1,700 (3.3%) were called active. The sample holds actives, similar compounds and a random draw of the others, so the mix is not that of the screen. Unmarked numbers belong to inactive results. Rule as the data show it: active = survival mostly below about 52% (no sharp cut-off); inactive = mostly above about 56%.

This assay deals with Wild type. Briefly: S. aureus survival, RN4220 and DeltatarO strains – OD600, teichoic acid synthesis inhibitors, primary screen (AID 463173). The conditions noted are these: S. aureus RN4220 wild type/DeltatarO growth, OD600, 18 h, stronger effect = lower value, screened at 18.75 µg/mL (by protocol).
In the case of `CCCc1nnc(NC(=O)Cc2coc3ccc(C(C)C)cc23)s1`, the survival is 99%.
With `Cc1nn(C(=O)c2cccc([N+](=O)[O-])c2C)c(C)c1S(=O)(=O)N1CCCCCC1`, the survival was -4% (active).
`COc1cc(NS(=O)(=O)c2ccc(NC(=O)COc3ccc(Cl)cc3Cl)cc2)nc(OC)n1`: the survival was 93%.
Under `CC1CCCCN1CCCNC(=O)c1ccc2c(c1)sc1nc(-c3ccc(F)cc3)cn12` (stereo not given) stands 26%; under `CCCCOC(=O)c1cccc(NC(=O)/C=C/c2ccccc2Cl)c1`, 7% (active); under `COc1ccc(CC(=O)Nc2c(C(=O)N3CCN(c4ccccc4)CC3)oc3ccccc23)cc1OC`, 76%.
Turning to `CC(C)(C)c1ccc(C(=O)NCC(c2ccco2)S(=O)(=O)c2ccccc2)cc1` (stereo not given), the survival is 70%.
Under `COC(=O)c1c(C)oc2c1cc(NS(=O)(=O)c1c(C)cc(C)cc1C)c1ccccc12` stands 25% (active); under `CCCCc1c(C)nc2c(-c3ccc(Cl)cc3)c(C)[nH]n2c1=O`, -13% (active); under `CCOC(=O)c1cnc2c(ccc3ccccc32)c1Nc1ccccc1O`, 74%.
As for `COc1ccc(C)cc1NC(=O)Cn1c(=O)oc2cc(S(=O)(=O)N3CCCCC3)ccc21`, the survival is 94%.
With `COc1ccccc1C(=O)NC1(C(F)(F)F)C(=O)NC(C)=C1C#N` (stereo not given), the survival was 90%.
The figure for `CC(C)c1ccc2oc(-c3ccc(NC(=O)c4cccc(Br)c4)cc3)nc2c1` is 70%; for `Oc1c(C(c2ccccc2Cl)N2CCCC2)sc2nc(-c3ccco3)nn12` (stereo not given) it is 82%.
The figure for `Cc1ccc(OCC(=O)N(Cc2ccc(N(C)C)cc2)CC2CCCO2)cc1C` (stereo not given) is 82%; for `O=C(Nc1ccccc1NC(=O)c1cccs1)c1cccs1` it is 111%; for `Cc1ccc(NC(=O)Nc2cn(C)c(=O)c3ccccc23)c(Cl)c1` it is 69%.
Under `Cc1cc(C)c(S(=O)(=O)Nc2ccc3oc4c(c3c2)CCCC4)cc1C` stands 72%; under `COCC(=O)Oc1c(Sc2ccc(C)cc2)c(C)nn1C(C)(C)C`, 69%; under `CCOC(=O)C1CCN(c2ncnc3c2nnn3C)CC1`, 10% (active).
For the molecule `Cc1ccc(CCNC(=O)Cn2nc(-c3ccc(C)cc3)ccc2=O)cc1`, the survival was -3% (active).
`CCC(Cc1ccccc1)NC(=O)Cn1ncc2c3ccccc3n(Cc3ccccc3)c2c1=O` (stereo not given): the survival is 80%.
Under `CCc1ccc(C(=O)c2cn(CC(=O)Nc3ccc4c(c3)OCO4)c3cc(OC)c(OC)cc3c2=O)cc1` stands 107%; under `CCCc1noc(-c2ccc(N3CCCCC3)c([N+](=O)[O-])c2)n1`, 77%; under `COc1ccc(CNC(=O)C(Cc2ccccc2)NS(=O)(=O)c2ccc3c(c2)CCN3C(C)=O)cc1` (stereo not given), 127%.
As to `Cc1ccc(N(CC(=O)Nc2ccc(Cl)cc2)S(=O)(=O)c2cccc3nonc23)cc1`, the survival was 125%.
Under `CCOC(=O)c1ccc(CN(Cc2ccc(Cl)cc2Cl)S(=O)(=O)c2cccc(Cl)c2)cc1` stands 73%; under `CN(CCO)Cc1ccc2c(c1)OCO2`, 121%; under `Cc1ccc(NS(=O)(=O)c2ccc3c(c2)NC(=O)C(C)C(=O)N3)cc1F` (stereo not given), 86%.
Under `Cc1ccccc1CNC(=O)Cn1ncn2nc(-c3cccs3)cc2c1=O` stands 120%; under `O=C(Nc1nc2ccc(F)cc2s1)c1nc(S(=O)(=O)Cc2ccccc2)ncc1Cl`, 27%.
Under `CCc1ccc(NC(=O)CN(c2ccc(C)cc2)S(=O)(=O)c2c(C)nn(C)c2C)cc1` stands 76%; under `CCc1ccccc1NC(=O)Cn1cc(S(=O)(=O)N2CCCC2)c(S(=O)(=O)N2CCCC2)c1`, 68%; under `CCOc1ccc(NC(=O)N(Cc2cn(CC)c3ccccc23)C2CCCCCC2)cc1`, 0% (active).
Take `COC(=O)c1c(NC(=O)c2cc3nc(-c4ccc(OC)cc4)cc(C(F)(F)F)n3n2)sc2c1CCCC2`: the survival is 73%.
On to `CCc1nnc2c3ccccc3nc(Nc3cc(C)cc(C)c3)n12`, for which the survival was 37%.
Regarding `COc1ccccc1CNC(=O)c1c[nH]c2ccc(S(=O)(=O)Nc3cc(C)cc(C)c3)cc2c1=O`, the survival is 67%.
The figure for `CCC(=O)n1nc(-c2ccc(OC)cc2)nc1SC` is 100%; for `CCOC(=O)c1ccn(-c2nc(-c3cccc(OC)c3)cc(C(F)(F)F)n2)n1` it is 48%.
For `Cc1oc(-c2cccc(Cl)c2)nc1CN1CCCC(C(=O)NCCc2ccc(Cl)cc2)C1` (stereo not given), the survival is -2% (active).
Turning to `O=C(CN1C(=O)S/C(=C\c2ccco2)C1=O)CN1C(=O)S/C(=C\c2ccco2)C1=O`, the survival was 113%.
The figure for `O=C(c1ccc2c(c1)N(Cc1ccc(Cl)cc1)C(=O)c1ccccc1S2=O)N1CCOCC1` (stereo not given) is 83%; for `COc1ccc(NC(=O)CC2C(=O)N(c3ccccc3)C(=O)N2C2CCCCC2)cc1` (stereo not given) it is 70%.
The figure for `CCCC(=O)Nc1ccc(NC(=O)c2sc3ccccc3c2Cl)cc1` is 128%.
On to `O=C(O)c1c(-c2ccccc2)oc2ccc(OCc3c(F)cccc3Cl)cc12`, for which the survival is 38%.
With `COc1ccc(CCNC(=O)CSCc2nc(-c3cccc(C)c3)oc2C)cc1OC`, the survival was 74%.
Under `Cc1ccc(S(=O)(=O)C(=O)Nc2cccc3nsnc23)cc1` stands 93%; under `Cc1cc(C)cc(NC(=O)C2CCN(S(=O)(=O)c3cccc(-c4noc(C)n4)c3)CC2)c1`, -6% (active); under `CC(C)(C)OC(=O)N1CCC(c2c(C(=O)NCc3ccco3)cnn2-c2ccccc2)CC1`, 75%.
Under `COc1ccc(CCNC(=O)C(=O)NCC(c2cccs2)S(=O)(=O)c2ccc(F)cc2)cc1` (stereo not given) stands 73%; under `CCCCN1CC(c2nc3ccccc3n2CCCCOc2cc(C)cc(C)c2)CC1=O` (stereo not given), 14% (active).
Under `COc1ccc2c(c1)c(CC(=O)Nc1cccc(F)c1C)c(C)n2C(=O)c1ccc(Cl)cc1` stands 152%.
For `CCN(C(=O)CSc1nnc(-c2ccc(Cl)cc2)o1)c1ccccc1`, the survival was 66%.
The figure for `CCS(=O)(=O)Nc1ccc(-c2cn3ccsc3n2)cc1` is -1% (active); for `COc1cc(C2CC(=O)N(Cc3cccc(F)c3)c3ccccc3S2)cc(OC)c1OC` (stereo not given) it is 83%.
Under `CC(C)c1cnc2c(c1SCC(=O)NC(C)(C)C)c(=O)n(C)c(=O)n2C` stands 80%; under `COc1cc(NC(=O)c2sc3nc4n(c(=O)c3c2C)CCCCC4)cc(OC)c1OC`, 80%.
Under `COc1ccccc1CNC(=O)CSC1=Nc2ccccc2N=C(c2ccc(F)cc2)C1` stands 73%; under `CCC1CCCCN1C(=O)c1ccc2c(c1)N(Cc1cccc(Cl)c1)C(=O)c1ccccc1S2(=O)=O` (stereo not given), 73%; under `Cc1nnc(N(Cc2ccco2)C(=O)c2cccc(C#N)c2)s1`, 108%.
Turning to `COc1ccc(CNCc2c(C(=O)O)c(C)n(Cc3ccc(Cl)cc3)c2C)c(OC)c1`, the survival was 101%.
The figure for `Cc1ccc(C)c(N2CCN(S(=O)(=O)c3cn(C)c(C)n3)CC2)c1` is 68%; for `Brc1ccc(-n2nc(-c3ccccc3)c3cnc4cc5c(cc4c32)OCO5)cc1` it is 112%.
Under `Cc1cc(C)cc(N2C(=O)N(CC(=O)c3ccc(Br)cc3)c3ccccc3S2(=O)=O)c1` stands 84%.
Under `CCC(Oc1ccccc1F)C(=O)N1CCC(c2nc3ccccc3s2)CC1` (stereo not given) stands -3% (active).
